Reference: PubChem BioAssay AID1159580 (chemical genetic matrix, 2015)
The campaign covered roughly 5,500 compounds. About 2,000 (36%) were called active. Not shown: some 18% with an inconclusive outcome. Rule as the data show it: active = normalized growth mostly below about 0.91 (no sharp cut-off); inconclusive = no clear call, values can overlap the other calls; inactive = mostly above about 0.92. The list shows a part of the results.

Assay: chemical genetic growth profiling, strain panel (AID 1159580);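 also: tested at 20 µM; growth read once vehicle control cultures reached saturation at 30 °C; 1 = growth at the plate median or of vehicle wells; lower values mean less growth of the strain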
Conditions: growth OD

Measured: normalized growth

CCOC(=O)/C=C(\C)OP(=O)(OC)OC
inactive: S. cerevisiae deletion strains, locus YAL013W, strain DEP1, active compounds read low 0.973 | S. cerevisiae deletion strains, locus YBR021W, strain FUR4, active compounds read low 1.02 | S. cerevisiae deletion strains, locus YBR229C, strain ROT2, active compounds read low 0.948 | S. cerevisiae deletion strains, locus YCL029C, strain bik1, active compounds read low 0.989 | S. cerevisiae deletion strains, locus YDL035C, strain GPR1, active compounds read low 0.981 | S. cerevisiae deletion strains, locus YDL074C, strain BRE1, active compounds read low 0.937 | S. cerevisiae deletion strains, locus YDL101C, strain DUN1, active compounds read low 0.967 | S. cerevisiae deletion strains, locus YDL134C, strain PPH21, active compounds read low 0.989 | S. cerevisiae deletion strains, locus YDL185W, strain tfp1, active compounds read low 0.983 | S. cerevisiae deletion strains, locus YDL192W, strain arf1, active compounds read low 0.992 | S. cerevisiae deletion strains, locus YDR101C, strain arx1, active compounds read low 1 | S. cerevisiae deletion strains, locus YDR150W, strain NUM1, active compounds read low 0.989 | S. cerevisiae deletion strains, locus YDR162C, strain NBP2, active compounds read low 0.982 | S. cerevisiae deletion strains, locus YDR318W, strain mcm21, active compounds read low 0.987 | S. cerevisiae deletion strains, locus YDR388W, active compounds read low 1.01 | S. cerevisiae deletion strains, locus YDR502C, strain sam2, active compounds read low 0.996 | S. cerevisiae deletion strains, locus YEL061C, strain CIN8, active compounds read low 0.99 | S. cerevisiae deletion strains, locus YER110C, active compounds read low 0.992 | S. cerevisiae deletion strains, locus YER155C, strain BEM2, active compounds read low 0.984 | S. cerevisiae deletion strains, locus YER167W, strain BCK2, active compounds read low 0.988 | S. cerevisiae deletion strains, locus YGL078C, strain dbp3, active compounds read low 1.01 | S. cerevisiae deletion strains, locus YGL086W, strain mad1, active compounds read low 0.993 | S. cerevisiae deletion strains, locus YGL248W, strain PDE1, active compounds read low 0.977 | S. cerevisiae deletion strains, locus YGR078C, strain PAC10, active compounds read low 0.983 | S. cerevisiae deletion strains, locus YGR135W, strain pre9, active compounds read low 0.988 | S. cerevisiae deletion strains, locus YGR229C, strain SMI1, active compounds read low 0.984 | S. cerevisiae deletion strains, locus YGR252W, strain gcn5, active compounds read low 0.998 | S. cerevisiae deletion strains, locus YHR030C, strain SLT2, active compounds read low 0.99 | S. cerevisiae deletion strains, locus YHR079C, strain IRE1 (second series), active compounds read low 1 | S. cerevisiae deletion strains, locus YHR094C, strain hxt1, active compounds read low 1.01 | S. cerevisiae deletion strains, locus YHR129C, strain ARP1, active compounds read low 0.974 | S. cerevisiae deletion strains, locus YHR200W, strain rpn10, active compounds read low 0.994 | S. cerevisiae deletion strains, locus YIL066C, strain RNR3, active compounds read low 0.985 | S. cerevisiae deletion strains, locus YIL073C, strain SPO22, active compounds read low 1.03 | S. cerevisiae deletion strains, locus YIL125W, strain kgd1, active compounds read low 0.993 | S. cerevisiae deletion strains, locus YIR030C, strain dcg1, active compounds read low 0.996 | S. cerevisiae deletion strains, locus YJL095W, strain BCK1, active compounds read low 0.994 | S. cerevisiae deletion strains, locus YJL134W, strain LCB3, active compounds read low 0.987 | S. cerevisiae deletion strains, locus YJL168C, strain set2, active compounds read low 0.991 | S. cerevisiae deletion strains, locus YJL187C, strain SWE1 (second series), active compounds read low 0.983 | S. cerevisiae deletion strains, locus YJR043C, strain POL32, active compounds read low 0.985 | S. cerevisiae deletion strains, locus YJR075W, strain HOC1, active compounds read low 0.983 | S. cerevisiae deletion strains, locus YKL009W, strain mrt4, active compounds read low 0.947 | S. cerevisiae deletion strains, locus YKL068W, active compounds read low 0.998 | S. cerevisiae deletion strains, locus YKL085W, strain MDH1 (second series), active compounds read low 0.989 | S. cerevisiae deletion strains, locus YKL085W, strain MDH1, active compounds read low 0.989 | S. cerevisiae deletion strains, locus YKL190W, strain CNB1, active compounds read low 0.995 | S. cerevisiae deletion strains, locus YKR001C, strain vps1, active compounds read low 1 | S. cerevisiae deletion strains, locus YLR039C, strain RIC1, active compounds read low 0.976 | S. cerevisiae deletion strains, locus YLR058C, strain SHM2, active compounds read low 0.981 | S. cerevisiae deletion strains, locus YLR102C, strain apc9, active compounds read low 0.993 | S. cerevisiae deletion strains, locus YLR262C, strain YPT6, active compounds read low 0.977 | S. cerevisiae deletion strains, locus YLR268W, strain sec22, active compounds read low 0.998 | S. cerevisiae deletion strains, locus YLR330W, strain CHS5, active compounds read low 0.986 | S. cerevisiae deletion strains, locus YLR342W, strain FKS1 (second series), active compounds read low 1.02 | S. cerevisiae deletion strains, locus YLR371W, strain rom2, active compounds read low 0.996 | S. cerevisiae deletion strains, locus YLR418C, strain cdc73, active compounds read low 1.01 | S. cerevisiae deletion strains, locus YML016C, strain PPZ1, active compounds read low 0.986 | S. cerevisiae deletion strains, locus YML032C, strain rad52, active compounds read low 1 | S. cerevisiae deletion strains, locus YML124C, strain tub3, active compounds read low 1 | S. cerevisiae deletion strains, locus YMR078C, strain ctf18, active compounds read low 0.999 | S. cerevisiae deletion strains, locus YMR223W, strain ubp8, active compounds read low 0.996 | S. cerevisiae deletion strains, locus YMR263W, strain SAP30, active compounds read low 0.987 | S. cerevisiae deletion strains, locus YMR307W, strain GAS1, active compounds read low 1.04 | S. cerevisiae deletion strains, locus YNL067W, strain RPL9B, active compounds read low 0.982 | S. cerevisiae deletion strains, locus YNL128W, strain TEP1, active compounds read low 0.951 | S. cerevisiae deletion strains, locus YNL153C, strain GIM3, active compounds read low 0.985 | S. cerevisiae deletion strains, locus YNL233W, strain BNI4, active compounds read low 0.997 | S. cerevisiae deletion strains, locus YNL250W, strain rad50, active compounds read low 0.983 | S. cerevisiae deletion strains, locus YNL271C, strain bni1, active compounds read low 1 | S. cerevisiae deletion strains, locus YNL298W, strain CLA4, active compounds read low 1.01 | S. cerevisiae deletion strains, locus YNL307C, strain MCK1, active compounds read low 1.01 | S. cerevisiae deletion strains, locus YNL322C, strain KRE1, active compounds read low 0.977 | S. cerevisiae deletion strains, locus YNR052C, strain pop2, active compounds read low 0.996 | S. cerevisiae deletion strains, locus YOL006C, strain TOP1, active compounds read low 0.926 | S. cerevisiae deletion strains, locus YOL012C, strain htz1 0.854 | S. cerevisiae deletion strains, locus YOL147C, strain pex11, active compounds read low 1.01 | S. cerevisiae deletion strains, locus YOR061W, strain CKA2, active compounds read low 0.961 | S. cerevisiae deletion strains, locus YOR069W, strain VPS5, active compounds read low 0.99 | S. cerevisiae deletion strains, locus YOR136W, strain idh2, active compounds read low 0.993 | S. cerevisiae deletion strains, locus YOR144C, strain elg1, active compounds read low 0.997 | S. cerevisiae deletion strains, locus YOR184W, strain ser1, active compounds read low 1.01 | S. cerevisiae deletion strains, locus YOR316C, strain cot1, active compounds read low 0.981 | S. cerevisiae deletion strains, locus YPL055C, strain LGE1, active compounds read low 0.975 | S. cerevisiae deletion strains, locus YPL241C, strain CIN2, active compounds read low 0.993 | S. cerevisiae deletion strains, locus YPR119W, strain clb2, active compounds read low 1 | S. cerevisiae deletion strains, locus YPR141C, strain kar3, active compounds read low 0.991 | S. cerevisiae deletion strains, locus YPR163C, strain tif3, active compounds read low 1.01 | S. cerevisiae deletion strains, locus YPR167C, strain met16, active compounds read low 0.995 | S. cerevisiae deletion strains, strain wtn01, active compounds read low 1 | S. cerevisiae strains, strain wild type, active compounds read low 0.985
